Drawing on PubChem BioAssay (NCI), this text covers growth for 14 molecules.

Among the test systems are HCT-15 colon; HT29 colon; SNB-75 CNS; SNB-19 CNS; PC-3 prostate; SK-MEL-5 melanoma; UACC-62 melanoma; LOX IMVI melanoma; SK-MEL-28 melanoma; U251 CNS.
Common to all, as to test: NCI-60 one-dose screen, 48 h (100 = growth as untreated, 0 = no growth, -100 = all killed)
Holding throughout (conditions): 10 µM unless noted

About 83,000 compounds went through this panel and 20% of them were active in at least one assay; those are over-represented in the sample as a whole.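 Cell lines were cultured in 96-well plates, exposed to a single compound concentration, and assessed for percent growth 48 hours later.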 A number with no mark means an inactive call. Calls of active or inactive are those of the source. The calls were made as follows: active = growth percent below 10; inactive = the rest.

In the case of `CC1=C(SCCC(=O)OC(C[Se]C2=C(C)C(=O)c3ccccc3C2=O)C(=O)NC(C)(C)C)C(=O)c2ccccc2C1=O` (stereo not given), the growth in the test on HCT-15 colon was 1.48% (active); in the test on HT29 colon it was -5.09% (active); in the test with SNB-75 CNS it was -95.9% (active); with SNB-19 CNS, -92.6% (active); in the test with PC-3 prostate, -64% (active); in the test with SK-MEL-5 melanoma it was -99.4% (active). In addition, the values for the growth in the test with UACC-62 melanoma, in the test on LOX IMVI melanoma and in the test with SK-MEL-28 melanoma were -91.2% (active), -52.2% (active) and -96% (active), respectively.

For the molecule `O=C1COCCN1c1ccc(NCc2cn(C(=O)c3ccc(Cl)cc3)c3ccccc23)cc1`, the growth in the test on HCT-15 colon is 54.9%; in the test on HT29 colon, 44.5%; with SNB-75 CNS it was 59.6%; with SNB-19 CNS it was 91.7%; in the test with PC-3 prostate, 71.4%; in the test on SK-MEL-5 melanoma it was 25.1%. Also, the growth was -41.1% (active) with UACC-62 melanoma, 77.1% with LOX IMVI melanoma and 97% with SK-MEL-28 melanoma.

As for `Cc1nc2ccccc2n1CC1C(=O)NC(=O)NC1=O`, the growth in the test on HCT-15 colon was 106%; with HT29 colon, 107%; in the test with SNB-75 CNS it was 94.1%; in the test on SNB-19 CNS it was 98.5%; in the test on PC-3 prostate, 103%; in the test on SK-MEL-5 melanoma, 100%. For the same molecule, the growth in the test on UACC-62 melanoma is 103%; with LOX IMVI melanoma, 100%; in the test with SK-MEL-28 melanoma it was 108%.

As for `C=C1C(=O)O[C@H]2[C@H]1CC/C(COC(=O)CSCC(=O)OC/C1=C/CC[C@@]3(C)O[C@H]3[C@H]3OC(=O)C(=C)[C@@H]3CC1)=C\CC[C@@]1(C)O[C@@H]21`, the growth is 5.12% (active) in the test with HCT-15 colon; -26% (active) in the test on HT29 colon; 81.8% in the test with SNB-75 CNS; 69.1% in the test on SNB-19 CNS; 34.3% in the test on U251 CNS; 46.9% in the test with PC-3 prostate. In addition, the growth in the test on UACC-62 melanoma was 42.4%; in the test on LOX IMVI melanoma it was -25.2% (active); in the test with SK-MEL-28 melanoma, -3.76% (active).

Regarding `Cc1ccc(C(CC(=O)O)c2c(C)[nH][nH]c2=O)cc1` (stereo not given), the growth is 103% with HCT-15 colon; 113% with HT29 colon; 92.9% with SNB-75 CNS; 98.5% in the test with SNB-19 CNS; 96.4% in the test on U251 CNS; 105% in the test on PC-3 prostate. Besides, the growth with UACC-62 melanoma is 96.1%; in the test with LOX IMVI melanoma, 95.5%; in the test on SK-MEL-28 melanoma, 110%.

Consider `CCCCCCN(CCCCCC)c1ccc(/C=C2/SC(=O)NC2=O)c(C)c1`, for which the growth in the test on HCT-15 colon was 75.7%; with HT29 colon, 79.6%; with SNB-75 CNS it was 78.8%; in the test with SNB-19 CNS, 96%; in the test with U251 CNS, 75.5%; in the test on PC-3 prostate, 69.8%. For the same molecule, the growth with UACC-62 melanoma is 73.1%; with LOX IMVI melanoma, 86.5%; in the test on SK-MEL-28 melanoma, 93.8%.

`O=C(Nc1ccc(Br)cc1F)c1cc(Br)ccc1O`: the growth with HCT-15 colon was 4.49% (active); in the test on HT29 colon, 59.3%; with SNB-75 CNS, 1.84% (active); in the test on SNB-19 CNS, 19.6%; in the test with U251 CNS, 13.8%; in the test with PC-3 prostate, 11.9%. Moreover, the growth in the test on UACC-62 melanoma is -31.4% (active); with LOX IMVI melanoma it was 6.99% (active); in the test with SK-MEL-28 melanoma, 8.29% (active).

As for `O=C(N/N=C/[C@H](O)[C@@H](O)[C@@H](O)[C@H](O)CO)c1ccc(NC(=O)c2cccnc2)cc1`, the growth with HCT-15 colon is 105%; in the test on HT29 colon it was 111%; in the test with SNB-75 CNS, 92.6%; in the test on SNB-19 CNS, 97.4%; with PC-3 prostate it was 102%; in the test on SK-MEL-5 melanoma, 104%. The growth was 95.5% in the test on UACC-62 melanoma, 104% in the test on LOX IMVI melanoma and 111% with SK-MEL-28 melanoma.

For `Cc1ccc2nc(NC(=O)CSc3nc(Cl)c(C#N)c(-c4ccccc4)n3)sc2c1`, the growth in the test on HCT-15 colon is 99.8%; with HT29 colon, 102%; in the test with SNB-75 CNS, 95.9%; with SNB-19 CNS it was 96%; in the test on PC-3 prostate, 89.5%; in the test with SK-MEL-5 melanoma it was 102%. Also, the results for the growth in the test on UACC-62 melanoma, with LOX IMVI melanoma and in the test on SK-MEL-28 melanoma were 88.3%, 94.3% and 103%, respectively.

For `COc1ccc(/C=C2\Oc3cc(OCCN4CCC(Cc5ccccc5)CC4)ccc3C2=O)cc1OC`, the growth with HCT-15 colon is 33.5%; in the test with HT29 colon it was 21.7%; with SNB-75 CNS it was 80.8%; with SNB-19 CNS, 92.6%; in the test with U251 CNS, 70.9%; in the test on PC-3 prostate it was 78.1%. The growth in the test with UACC-62 melanoma was 74.4%; with LOX IMVI melanoma, 7.25% (active); with SK-MEL-28 melanoma, 81.5%.

Consider `NCCCNc1nc2ccccc2c2c(=O)c3cc(F)cc(Cl)c3sc12`, for which the growth is 64.1% in the test on HCT-15 colon; 4.38% (active) with HT29 colon; 69.7% in the test with SNB-75 CNS; 89.4% with SNB-19 CNS; -63.9% (active) in the test with U251 CNS; 59.4% with PC-3 prostate. The growth was 98.7% with UACC-62 melanoma and 107% in the test on SK-MEL-28 melanoma.

On to `N#Cc1c(-c2ccc(Cl)cc2)nc(NCCO)[nH]c1=O`, for which the growth was 102% in the test on HCT-15 colon; 106% in the test with HT29 colon; 81% with SNB-75 CNS; 102% in the test on SNB-19 CNS; 98.7% in the test on U251 CNS; 92.4% in the test on PC-3 prostate. Moreover, the results for the growth in the test with UACC-62 melanoma, in the test with LOX IMVI melanoma and in the test with SK-MEL-28 melanoma were 84.4%, 97.3% and 112%, respectively.

For the molecule `NCCOc1ncccc1/C=C1\C2C=CC=CC2C2C=CC(F)=CC12` (stereo not given), the growth in the test with HCT-15 colon is 7.3% (active); in the test on HT29 colon, 14.4%; with SNB-75 CNS, 40.3%; in the test with SNB-19 CNS, 16%; in the test with PC-3 prostate it was 33.9%; in the test with SK-MEL-5 melanoma, 21.7%. The growth was 31.5% with UACC-62 melanoma, -22.5% (active) in the test with LOX IMVI melanoma and 64.3% with SK-MEL-28 melanoma.

With `COc1ccc(C2NC(=O)C(C#N)c3c2sc2c(F)cccc32)c(OC)c1` (stereo not given), the growth in the test on HCT-15 colon was 36.3%; in the test with HT29 colon, 66.1%; with SNB-75 CNS, -5.26% (active); in the test on SNB-19 CNS, 44.2%; with U251 CNS, 39.3%; with PC-3 prostate it was 56.8%. Further, the values for the growth in the test on UACC-62 melanoma, with LOX IMVI melanoma and in the test with SK-MEL-28 melanoma were 42.3%, 39.7% and 55.1%, respectively.
